Assay results reported in the supplement of paper PMC3545927.
This is one part of the list. No count for the full screen is at hand.

Biological target: furin, P09958
Assay: furin cleavage Z-score vs untreated control; higher = more cleavage, active = 3.5 or more, inactive = 1 or less, 8 variable residues between constant flanks
Summary of the method: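 The cleavage Z-score was derived for purified furin acting on 8-mer peptides held on magnetic beads and fused to a cDNA oligonucleotide. Digests lasted 7.5, 15 or 30 min at 1:10 enzyme:substrate in 50 mM HEPES pH 7.5 with CaCl2 and NaCl. Sequencing counts of released DNA, log-transformed against furin-free reactions, were lowess-adjusted and scaled by median absolute deviation.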

Chain of furin, P09958 (P09958 whole entry): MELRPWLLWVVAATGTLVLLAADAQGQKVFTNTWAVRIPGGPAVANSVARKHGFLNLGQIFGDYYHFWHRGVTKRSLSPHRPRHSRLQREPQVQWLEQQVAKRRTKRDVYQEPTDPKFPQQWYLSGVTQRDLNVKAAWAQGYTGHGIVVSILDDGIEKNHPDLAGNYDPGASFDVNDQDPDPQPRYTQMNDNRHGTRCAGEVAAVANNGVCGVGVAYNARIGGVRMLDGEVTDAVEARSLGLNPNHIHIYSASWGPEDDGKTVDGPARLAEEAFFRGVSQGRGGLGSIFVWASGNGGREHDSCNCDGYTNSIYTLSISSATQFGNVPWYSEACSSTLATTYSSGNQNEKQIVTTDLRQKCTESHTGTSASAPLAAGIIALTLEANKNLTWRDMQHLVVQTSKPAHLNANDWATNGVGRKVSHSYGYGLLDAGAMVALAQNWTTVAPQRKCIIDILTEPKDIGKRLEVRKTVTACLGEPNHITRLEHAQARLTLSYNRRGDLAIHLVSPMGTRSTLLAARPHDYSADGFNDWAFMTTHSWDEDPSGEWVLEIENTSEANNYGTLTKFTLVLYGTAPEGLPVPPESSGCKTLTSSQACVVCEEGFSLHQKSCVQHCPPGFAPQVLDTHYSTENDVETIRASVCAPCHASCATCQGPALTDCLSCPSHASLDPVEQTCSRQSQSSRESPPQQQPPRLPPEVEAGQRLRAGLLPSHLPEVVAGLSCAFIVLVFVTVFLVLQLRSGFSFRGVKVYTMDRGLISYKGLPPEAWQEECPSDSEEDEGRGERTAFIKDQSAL

## CAEVVTSTWYAGNASASA [HC2249]
7.5 min
  furin cleavage Z-score: -1.56 (inactive)
15 min
  furin cleavage Z-score: -0.21 (inactive)
30 min
  furin cleavage Z-score: -0.098 (inactive)

## CALKKRSYFGAGNASASA [FS-2870]
7.5 min
  furin cleavage Z-score: 0.606 (inactive)
15 min
  furin cleavage Z-score: 0.802 (inactive)
30 min
  furin cleavage Z-score: 1.4

## CAEVVNSTWVAGNASASA [HC138]
7.5 min
  furin cleavage Z-score: 0.467 (inactive)
15 min
  furin cleavage Z-score: -0.699 (inactive)
30 min
  furin cleavage Z-score: 1.06

## CALLSRKKREAGNASASA [FS-271]
7.5 min
  furin cleavage Z-score: 8.61 (active)
15 min
  furin cleavage Z-score: 6.86 (active)
30 min
  furin cleavage Z-score: 6.5 (active)

## CADVNRLKREAGNASASA [FS-648]
7.5 min
  furin cleavage Z-score: 14.4 (active)
15 min
  furin cleavage Z-score: 13.9 (active)
30 min
  furin cleavage Z-score: 11.5 (active)

## CAPPSREKKVAGNASASA [FS-1051]
7.5 min
  furin cleavage Z-score: -1.64 (inactive)
15 min
  furin cleavage Z-score: -0.193 (inactive)
30 min
  furin cleavage Z-score: 0.495 (inactive)

## CAGAGRARRRAGNASASA [FS-995]
7.5 min
  furin cleavage Z-score: -0.00606 (inactive)
15 min
  furin cleavage Z-score: 2.14
30 min
  furin cleavage Z-score: 1.07

## CALLSRKRRRAGNASASA [FS-1539]
7.5 min
  furin cleavage Z-score: 11.7 (active)
15 min
  furin cleavage Z-score: 12.2 (active)
30 min
  furin cleavage Z-score: 9.16 (active)

## CALLSRPLRGAGNASASA [FS-1229]
7.5 min
  furin cleavage Z-score: -0.34 (inactive)
15 min
  furin cleavage Z-score: -0.208 (inactive)
30 min
  furin cleavage Z-score: -1.05 (inactive)

## CAPPSRARRRAGNASASA [FS-73]
7.5 min
  furin cleavage Z-score: 5.98 (active)
15 min
  furin cleavage Z-score: 6.69 (active)
30 min
  furin cleavage Z-score: 6.77 (active)

## CAWLEVVTSTAGNASASA [HC2268]
7.5 min
  furin cleavage Z-score: 0.509 (inactive)
15 min
  furin cleavage Z-score: 1.8
30 min
  furin cleavage Z-score: 1.63

## CATKSRKKREAGNASASA [FS-1493]
7.5 min
  furin cleavage Z-score: 12.1 (active)
15 min
  furin cleavage Z-score: 10.8 (active)
30 min
  furin cleavage Z-score: 8.58 (active)

## CALLFRSNRDAGNASASA [FS-822]
7.5 min
  furin cleavage Z-score: 5.19 (active)
15 min
  furin cleavage Z-score: 4.77 (active)
30 min
  furin cleavage Z-score: 4.55 (active)

## CALLSRVRREAGNASASA [FS-1540]
7.5 min
  furin cleavage Z-score: 7.59 (active)
15 min
  furin cleavage Z-score: 6.32 (active)
30 min
  furin cleavage Z-score: 5.92 (active)

## CALLSPRGSRAGNASASA [HC209]
7.5 min
  furin cleavage Z-score: 0.623 (inactive)
15 min
  furin cleavage Z-score: -0.229 (inactive)
30 min
  furin cleavage Z-score: 0.325 (inactive)

## CALLSRRPRDAGNASASA [FS-611]
7.5 min
  furin cleavage Z-score: 10.2 (active)
15 min
  furin cleavage Z-score: 10.5 (active)
30 min
  furin cleavage Z-score: 8.78 (active)

## CALLSCLTVPAGNASASA [HC251]
7.5 min
  furin cleavage Z-score: -1.14 (inactive)
15 min
  furin cleavage Z-score: 0.458 (inactive)
30 min
  furin cleavage Z-score: -0.633 (inactive)

## CAALWRVSAEAGNASASA [HC1201]
7.5 min
  furin cleavage Z-score: -1.28 (inactive)
15 min
  furin cleavage Z-score: -0.15 (inactive)
30 min
  furin cleavage Z-score: -1.16 (inactive)

## CALLFLLLADAGNASASA [HC521]
7.5 min
  furin cleavage Z-score: -0.353 (inactive)
15 min
  furin cleavage Z-score: -1.02 (inactive)
30 min
  furin cleavage Z-score: -2.28 (inactive)

## CAFEECSQHLAGNASASA [HC1667]
7.5 min
  furin cleavage Z-score: 1.36
15 min
  furin cleavage Z-score: 0.54 (inactive)
30 min
  furin cleavage Z-score: -0.544 (inactive)

## CAHNSRKKREAGNASASA [FS-1340]
7.5 min
  furin cleavage Z-score: 11.8 (active)
15 min
  furin cleavage Z-score: 13.6 (active)
30 min
  furin cleavage Z-score: 9.48 (active)

## CAFHYVTGMTAGNASASA [HC1210]
7.5 min
  furin cleavage Z-score: 0.168 (inactive)
15 min
  furin cleavage Z-score: -0.792 (inactive)
30 min
  furin cleavage Z-score: -0.653 (inactive)

## CAGFGAYMSKAGNASASA [HC792]
7.5 min
  furin cleavage Z-score: 1.73
15 min
  furin cleavage Z-score: -1.14 (inactive)
30 min
  furin cleavage Z-score: 1.32

## CARKAKEEGTAGNASASA [FS-2957]
7.5 min
  furin cleavage Z-score: -0.545 (inactive)
15 min
  furin cleavage Z-score: 1.07
30 min
  furin cleavage Z-score: -0.377 (inactive)

## CARARRQLGTAGNASASA [FS-3184]
7.5 min
  furin cleavage Z-score: 4.41 (active)
15 min
  furin cleavage Z-score: 5.24 (active)
30 min
  furin cleavage Z-score: 4.88 (active)

## CARKARALGTAGNASASA [FS-2034]
7.5 min
  furin cleavage Z-score: 7.98 (active)
15 min
  furin cleavage Z-score: 9.85 (active)
30 min
  furin cleavage Z-score: 7.74 (active)

## CAEVNCHRPSAGNASASA [HC2361]
7.5 min
  furin cleavage Z-score: 1.09
15 min
  furin cleavage Z-score: 1.04
30 min
  furin cleavage Z-score: -0.207 (inactive)

## CAPFDLLDFNAGNASASA [CS3]
7.5 min
  furin cleavage Z-score: -0.762 (inactive)
15 min
  furin cleavage Z-score: -0.626 (inactive)
30 min
  furin cleavage Z-score: -1.52 (inactive)

## CAMREVPCHRAGNASASA [HC2426]
7.5 min
  furin cleavage Z-score: -1.33 (inactive)
15 min
  furin cleavage Z-score: -0.795 (inactive)
30 min
  furin cleavage Z-score: -0.936 (inactive)

## CAARAQAPPPAGNASASA [HC958]
7.5 min
  furin cleavage Z-score: -1.14 (inactive)
15 min
  furin cleavage Z-score: -1.1 (inactive)
30 min
  furin cleavage Z-score: -1.17 (inactive)

## CAARARNKREAGNASASA [FS-217]
7.5 min
  furin cleavage Z-score: 9.23 (active)
15 min
  furin cleavage Z-score: 10.8 (active)
30 min
  furin cleavage Z-score: 7.52 (active)

## CARKKKHRKNAGNASASA [FS-2265]
7.5 min
  furin cleavage Z-score: 0.00727 (inactive)
15 min
  furin cleavage Z-score: -0.00103 (inactive)
30 min
  furin cleavage Z-score: -1.45 (inactive)

## CANQRRNKREAGNASASA [FS-279]
7.5 min
  furin cleavage Z-score: 13.2 (active)
15 min
  furin cleavage Z-score: 11.8 (active)
30 min
  furin cleavage Z-score: 8.6 (active)

## CAARAAWETAAGNASASA [HC1567]
7.5 min
  furin cleavage Z-score: 1.07
15 min
  furin cleavage Z-score: 0.154 (inactive)
30 min
  furin cleavage Z-score: -0.51 (inactive)

## CAARARHRKNAGNASASA [FS-1512]
7.5 min
  furin cleavage Z-score: 3.46
15 min
  furin cleavage Z-score: 4.75 (active)
30 min
  furin cleavage Z-score: 6.6 (active)

## CAEGCGWAGWAGNASASA [HC205]
7.5 min
  furin cleavage Z-score: -0.871 (inactive)
15 min
  furin cleavage Z-score: 1.45
30 min
  furin cleavage Z-score: -1.04 (inactive)

## CATESDIRTEAGNASASA [HC1485]
7.5 min
  furin cleavage Z-score: -0.326 (inactive)
15 min
  furin cleavage Z-score: -0.524 (inactive)
30 min
  furin cleavage Z-score: -0.55 (inactive)

## CAVVCCSMSRAGNASASA [HC2093]
7.5 min
  furin cleavage Z-score: 0.591 (inactive)
15 min
  furin cleavage Z-score: 1.03
30 min
  furin cleavage Z-score: 0.426 (inactive)

## CARWKRQNFHAGNASASA [FS-2471]
7.5 min
  furin cleavage Z-score: 1.47
15 min
  furin cleavage Z-score: 0.449 (inactive)
30 min
  furin cleavage Z-score: 3.01

## CARWKRTQSQAGNASASA [FS-2845]
7.5 min
  furin cleavage Z-score: -0.543 (inactive)
15 min
  furin cleavage Z-score: 1.6
30 min
  furin cleavage Z-score: 1.76

## CARWKRYQRSAGNASASA [FS-142]
7.5 min
  furin cleavage Z-score: 9.87 (active)
15 min
  furin cleavage Z-score: 10.7 (active)
30 min
  furin cleavage Z-score: 9.68 (active)

## CARWKRTQRHAGNASASA [FS-2623]
7.5 min
  furin cleavage Z-score: 8.7 (active)
15 min
  furin cleavage Z-score: 11.5 (active)
30 min
  furin cleavage Z-score: 8.86 (active)

## CARWGRYEGGAGNASASA [FS-2844]
7.5 min
  furin cleavage Z-score: -0.438 (inactive)
15 min
  furin cleavage Z-score: -2.78 (inactive)
30 min
  furin cleavage Z-score: -1.36 (inactive)

## CARWKRYRRWAGNASASA [FS-1077]
7.5 min
  furin cleavage Z-score: 10.1 (active)
15 min
  furin cleavage Z-score: 12.1 (active)
30 min
  furin cleavage Z-score: 10.9 (active)
